Assay [1] can be described thus: inhibitors of TNFa-induced NFkB p65 translocation, primary screen, imaging, HUVEC, MLSMR starter and 10KST1 sets (AID 438).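 Further: compound added about 3h40 before a 20 min TNFalpha stimulation.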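 On inhibition: signal is the nuclear over cytoplasmic p65 intensity ratio per well.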 The conditions noted are these: HUVEC TNFa-induced p65 nuclear translocation; cell count: measured here: nuclei count (cytotoxicity indicator), at 2.08 µM; inhibition: at 2 µM, stronger effect = higher value, 0% TNFa-plus-vehicle, 100% no-TNFa wells.
A short description of assay [2]: inhibitors of mutant huntingtin aggregation, primary screen, imaging, exon1htt(103Q)mCFP cells, high-content imaging (AID 483;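 active means visual image review flags a hit and inhibition of aggregation exceeds 20%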;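 further: compound exposure lasted 3 days before fixation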;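 on nuclei count: percent of the per-plate median nuclei count of sample wells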). The conditions noted are these: exon1htt(103Q)mCFP cell line, aggregate imaging, at 2 µM; inhibition of aggregation: stronger effect = higher value; nuclei count: measured here: cell count, toxicity.
Assay [3] is described as follows: inhibitors of E-selectin induction by TNFa, primary screen, imaging, HUVEC, immunofluorescence, MLSMR starter and 10KST1 sets (AID 487;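 active means visually confirmed hit in the image check and inhibition above 20%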;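 on inhibition: signal is fraction of cell area covered by stained E-selectin grains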;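 on nuclei count: 100% = median nuclei count of all wells on the same plate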). As to conditions: HUVEC TNFalpha-induced E-selectin immunofluorescence imaging, at 2 µM; inhibition: stronger effect = higher value; nuclei count: measured here: cell number, toxicity.
Assay [4] addresses Voltage-gated potassium channel subunit beta-2 (Rattus norvegicus) (UniProt P62483). Nature of the assay: KvBeta enzyme negative modulators, primary screen, biochemical, NADPH fluorescence (AID 622;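 active means fluorescence slope higher than the sample average by over 3 SD, cut at about -0.22 in these data, passing the limit was not always enough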;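 further: slope of raw intensity against log time taken from 70 to 1610 s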). The conditions noted are these: recombinant KvBeta, 4-cyanobenzaldehyde reduction, at 10 µM, stronger effect = higher value.
Assay [5] shares this target. As to the kind of experiment: KvBeta positive modulators, primary screen, biochemical, NADPH fluorescence (AID 623;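 active means NADPH fluorescence slope more negative than the mean of all samples by about 3 SD, 99.7% confidence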;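 further: fluorescence intensity change per second fitted from 20 to 320 s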). The conditions noted are these: Recombinant KvBeta, NADPH fluorescence decrease slope, 10 min; at 10 µM; stronger effect = lower value.
Assay [6] addresses Alpha-2C adrenergic receptor (Homo sapiens) (UniProt P18825). Nature of the assay: modulators of alpha2C/GIRK thallium flux, primary screen, cell-based, HEK293 alpha2C/GIRK1/2 (AID 624;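 active means fluorescence slope after compound addition differing from the mean of all screened samples at 99.7% confidence, in either direction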;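 further: slope of fluorescence ratio to pre-addition baseline per second over 15 to 24 s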). As to conditions: thallium flux BTC fluorescence, at 10 µM, actives lie on both sides.
A short description of assay [7]: inhibitors of Sendai virus-induced IRF3 signaling, primary screen, TLR/RLR signaling modifier project, cell-based, Sendai virus stimulus, luciferase, 10K MLSCN set (AID 602276;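 active means inhibition at or above 50% at 10 µM; inactive means inhibition below 50%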;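 further: firefly luciferase from ISG56 promoter only with Renilla not read in this screen; 0% = Sendai virus plus DMSO and 100% = medium plus DMSO without virus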). As to conditions: HEK293 RL24 IRF3 luciferase reporter, at 10 µM, stronger effect = higher value. (In general: A reporter such as luciferase makes a cellular process visible.)
A short description of assay [8]: inhibitors of poly I:C-induced TLR3 signaling, primary screen, cell-based, poly I:C stimulus, luciferase, 10K MLSCN set (AID 602277;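 active means inhibition of the reporter signal at or above 50%; inactive means inhibition below 50%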). The conditions noted are these: HEK293-TLR3 RL24 IRF3 luciferase reporter, at 10 µM, stronger effect = higher value.

Calls of active or inactive are those of the source.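 How the source made its calls, unless noted: active means inhibition above 20% together with a positive visual image hit; inconclusive means visual image hit but inhibition not above 20%; inactive means no visual image hit.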

Sequence of Voltage-gated potassium channel subunit beta-2 (Rattus norvegicus) (P62483 whole entry, looked up): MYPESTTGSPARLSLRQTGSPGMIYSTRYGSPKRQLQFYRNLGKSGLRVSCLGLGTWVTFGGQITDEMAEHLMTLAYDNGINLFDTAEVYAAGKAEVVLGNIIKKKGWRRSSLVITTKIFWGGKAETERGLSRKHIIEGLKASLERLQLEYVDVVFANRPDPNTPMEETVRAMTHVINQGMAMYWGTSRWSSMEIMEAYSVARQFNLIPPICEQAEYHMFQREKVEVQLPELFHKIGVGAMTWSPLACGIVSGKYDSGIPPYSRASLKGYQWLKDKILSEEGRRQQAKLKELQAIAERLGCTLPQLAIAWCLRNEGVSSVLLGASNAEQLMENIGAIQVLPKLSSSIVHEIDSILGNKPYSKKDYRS
Sequence of Alpha-2C adrenergic receptor (Homo sapiens) (P18825 whole entry, looked up): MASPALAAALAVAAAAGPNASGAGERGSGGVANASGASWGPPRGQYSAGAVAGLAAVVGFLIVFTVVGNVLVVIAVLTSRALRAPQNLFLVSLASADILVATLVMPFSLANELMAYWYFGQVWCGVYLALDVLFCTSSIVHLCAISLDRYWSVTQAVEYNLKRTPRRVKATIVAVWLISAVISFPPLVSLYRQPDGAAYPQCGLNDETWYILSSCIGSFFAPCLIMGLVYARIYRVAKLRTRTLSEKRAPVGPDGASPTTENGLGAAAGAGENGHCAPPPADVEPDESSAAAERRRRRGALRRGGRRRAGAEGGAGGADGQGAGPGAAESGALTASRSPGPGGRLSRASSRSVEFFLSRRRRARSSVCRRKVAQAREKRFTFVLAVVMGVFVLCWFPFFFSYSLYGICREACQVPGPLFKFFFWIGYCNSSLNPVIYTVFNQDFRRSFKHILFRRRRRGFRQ

What is called inhibition is the drop in the measured response relative to a control, in per cent. For `COc1ccc(N=c2scc(-c3ccc(S(=O)(=O)N4CCOCC4)cc3)n2CCCO)cc1`, in assay [1], the cell count was 974. Also, the inhibition is -6.1% (inactive) in assay [1], -218% (inactive) in assay [3], 41.4% (inactive) in assay [7] and -19.4% (inactive) in assay [8]. For the same compound, in assay [2], the inhibition of aggregation was 23% (inactive). Further, the figures for the nuclei count in assay [2] and in assay [3] were 99.9% and 136%, respectively. Besides, the fluorescence slope in assay [4] was -0.319 (inactive). Moreover, the NADPH fluorescence slope in assay [5] was -2.9e-05 (inactive). In addition, in assay [6], the slope was 0.00558 (inactive).
Turning to `COc1ccc2c(c1OC)C(=O)N(c1ccc3c(c1)CCC3)C2=O`, the cell count in assay [1] is 683. The inhibition in assay [1] is -13.1% (inactive); in assay [3], -10.6% (inactive); in assay [7], 8.67% (inactive); in assay [8] it was -9.24% (inactive). Also, the inhibition of aggregation in assay [2] was -0.9% (inactive). Besides, the nuclei count in assay [2] is 103%; in assay [3] it was 107%. Also, in assay [4], the fluorescence slope is -0.499 (inactive). Also, the NADPH fluorescence slope in assay [5] is 3.4e-05 (inactive). Moreover, in assay [6], the slope is 0.00573 (inactive).
Consider `Cc1nn(-c2ccccc2)c2sc(C(=O)N3CCOCC3)cc12`, for which, in assay [1], the cell count amounted to 536. Moreover, the inhibition in assay [1] is -4.4% (inactive); in assay [3], -11.9% (inactive); in assay [7] it was -21.4% (inactive); in assay [8] it was -21.6% (inactive). Besides, the inhibition of aggregation in assay [2] is -1.9% (inactive). The nuclei count was 115% in assay [2] and 118% in assay [3]. Moreover, the fluorescence slope in assay [4] is -0.398 (inactive). The NADPH fluorescence slope in assay [5] is 1.4e-05 (inactive). In addition, the slope in assay [6] is 0.00676 (inactive).
Take `Fc1ccc(-c2csc3nnc(SCc4cccnc4)n23)cc1`: in assay [1], the cell count stood at 376. Also, the inhibition in assay [1] is 4.4% (inactive); in assay [3], -30% (inactive); in assay [7], 1.55% (inactive); in assay [8] it was 20.4% (inactive). The inhibition of aggregation in assay [2] is -9.6% (inactive). Also, the nuclei count in assay [2] was determined as 97.5%; in assay [3] it was 116%. The fluorescence slope in assay [4] was -0.312 (inactive). The NADPH fluorescence slope in assay [5] is -2.7e-05 (inactive). In assay [6], the slope is 0.00572 (inactive).
With `O=C(NCCCN1CCCC1=O)c1ccc2c(c1)NC(=O)C(N1CCOCC1)S2` (centres undefined), the cell count in assay [1] stood at 431. The inhibition in assay [1] was 7.4% (inactive); in assay [3], -21.8% (inactive); in assay [7], 6.23% (inactive); in assay [8] it was 15% (inactive). Besides, in assay [2], the inhibition of aggregation is -20.6% (inactive). Also, the nuclei count in assay [2] is 114%; in assay [3], 116%. Further, the fluorescence slope in assay [4] was -0.615 (inactive). For the same compound, in assay [5], the NADPH fluorescence slope was -3.9e-05 (inactive). The slope in assay [6] was 0.00374 (inactive).
Take `O=C1c2ccccc2C(=O)N1C/C=C/c1ccccc1`: the cell count in assay [1] came to 320. In addition, the inhibition in assay [1] is 6.3% (inactive); in assay [3], -3.5% (inactive); in assay [7], 21.6% (inactive); in assay [8] it was 25.4% (inactive). Also, the inhibition of aggregation in assay [2] was -5.9% (inactive). The nuclei count is 98.3% in assay [2] and 112% in assay [3]. The fluorescence slope in assay [4] is -0.495 (inactive). Moreover, the NADPH fluorescence slope in assay [5] was -5.2e-05 (inactive). Moreover, in assay [6], the slope was 0.0051 (inactive).
For the compound `Cc1ccc(Nc2nc(N)nc(CN3CCCCCC3)n2)cc1`, in assay [1], the cell count stood at 350. Besides, the inhibition was 6.8% (inactive) in assay [1], 69.8% (active) in assay [3], 8.97% (inactive) in assay [7] and 24.6% (inactive) in assay [8]. Also, the inhibition of aggregation in assay [2] is 2.4% (inactive). In addition, the nuclei count amounted to 96.1% in assay [2] and 88.8% in assay [3]. Besides, the fluorescence slope in assay [4] is -0.449 (inactive). Further, the NADPH fluorescence slope in assay [5] was -2.5e-05 (inactive). For the same compound, in assay [6], the slope is 0.00438 (inactive).
As for `COc1cccc(Oc2cnc(N)nc2-c2ccc(OC)cc2O)c1`, in assay [1], the cell count was 664. For the same compound, the inhibition in assay [1] is -8.2% (inactive); in assay [3], -111% (inactive); in assay [7] it was 23.8% (inactive); in assay [8], 38% (inactive). The inhibition of aggregation in assay [2] is 5.1% (inactive). Further, the nuclei count in assay [2] was 112%; in assay [3] it was 87.8%. In addition, in assay [4], the fluorescence slope is -0.427 (inactive). In addition, the NADPH fluorescence slope in assay [5] is -5.9e-05 (inactive). Besides, in assay [6], the slope is 0.00372 (inactive).
`COc1ccc(C(=O)N2CCN(c3nc4cc(C)ccc4cc3C#N)CC2)c(OC)c1`: the cell count in assay [1] turned out to be 383. In addition, the inhibition in assay [1] is 7.6% (inactive); in assay [3] it was -49.6% (inactive); in assay [7], 14.5% (inactive); in assay [8], 22% (inactive). For the same compound, the inhibition of aggregation in assay [2] is -9.9% (inactive). The nuclei count in assay [2] worked out at 102%; in assay [3], 115%. Moreover, the fluorescence slope in assay [4] was -0.595 (inactive). In addition, the NADPH fluorescence slope in assay [5] is -2.2e-05 (inactive). In assay [6], the slope was 0.00559 (inactive).
For the compound `Cc1nc2scc(-c3ccco3)c2c(=O)n1/N=C/N(C)C`, the cell count in assay [1] turned out to be 453. Besides, the inhibition is -4.8% (inactive) in assay [1], -35.6% (inactive) in assay [3], -2.39% (inactive) in assay [7] and 3.07% (inactive) in assay [8]. Further, the inhibition of aggregation in assay [2] was -22.8% (inactive). The nuclei count in assay [2] was found to be 86.6%; in assay [3], 116%. Further, the fluorescence slope in assay [4] was -0.342 (inactive). For the same compound, in assay [5], the NADPH fluorescence slope was -6.4e-05 (inactive). In addition, the slope in assay [6] is 0.00533 (inactive).
Turning to `CCOC(=O)c1c(N)sn(-c2ccccc2)c1=S`, in assay [1], the cell count is 441. The inhibition in assay [1] is -9.2% (inactive); in assay [3], -55.1% (inactive); in assay [7], 15.3% (inactive); in assay [8] it was 20% (inactive). The inhibition of aggregation in assay [2] is 5.4% (inactive). The nuclei count in assay [2] was found to be 114%; in assay [3], 112%. Besides, the fluorescence slope in assay [4] was -0.37 (inactive). Also, the NADPH fluorescence slope in assay [5] was -5.3e-05 (inactive). Also, the slope in assay [6] is 0.00599 (inactive).
On to `COCCn1c(C)cc(C(=O)COC(=O)c2n[nH]c3ccccc23)c1C`, for which the cell count in assay [1] was 330. Besides, the inhibition in assay [1] is 3.7% (inactive); in assay [3] it was -26.9% (inactive); in assay [7], 71.8% (active); in assay [8] it was 49.1% (inactive). Further, the inhibition of aggregation in assay [2] was 2.3% (inactive). The results for the nuclei count in assay [2] and in assay [3] were 98.9% and 114%, respectively. For the same compound, the fluorescence slope in assay [4] was -0.5 (inactive). In assay [5], the NADPH fluorescence slope was -4.3e-05 (inactive). In assay [6], the slope was 0.00592 (inactive).
As to `CCOC(=O)N1CCN(c2c(NCCN(C)Cc3ccccc3)c(=O)c2=O)CC1`, the cell count in assay [1] was 578. Further, the inhibition in assay [1] is -2% (inactive); in assay [3], -62.3% (inactive); in assay [7], 1.64% (inactive); in assay [8], 6.95% (inactive). Also, the inhibition of aggregation in assay [2] is 9.3% (inactive). Moreover, the nuclei count in assay [2] was determined as 105%; in assay [3], 124%. The fluorescence slope in assay [4] is -0.492 (inactive). In assay [5], the NADPH fluorescence slope was -1.8e-05 (inactive). Also, in assay [6], the slope is 0.00728 (inactive).
Regarding `O=C(c1ccccc1Cl)N1CCc2ccccc2C1`, in assay [1], the cell count is 645. The inhibition is -4.9% (inactive) in assay [1], -68.8% (inactive) in assay [3], -6.82% (inactive) in assay [7] and -17% (inactive) in assay [8]. In addition, the inhibition of aggregation in assay [2] is 17.3% (inactive). Besides, the values for the nuclei count in assay [2] and in assay [3] were 97.3% and 112%, respectively. The fluorescence slope in assay [4] was -0.478 (inactive). In assay [5], the NADPH fluorescence slope was -0.000194 (inactive). The slope in assay [6] is 0.00482 (inactive).

These data come from PubChem BioAssay.
